Results on 40 compounds are retold here after PubChem BioAssay (Tox21).

Inconclusive results are not listed. A call without a number means that no potency is given here. Activity calls are given as the source filed them. Calls come from the whole dose curve; as a rule, active = well fitted activation curve with a large enough effect in the signal ratio in the repeat runs, with a control signal flat (not every such curve was filed as active); inconclusive = weak or mixed curves; inactive = flat fitted curve, though single readings scatter; the % refers to the signal ratio.

The test is described as follows: qHTS assay for small molecule activators of the heat shock response signaling pathway (AID 743210). The note with it: HeLa HSE-bla reporter, beta-lactamase ratio, 5 h; series mostly up to 62.6 µM. The text has this: U.S. Tox21 Program National Center for Advancing Translational Sciences [NCATS] NIH Chemical Genomics Center [NCGC] U.S. Environmental Protection Agency [EPA] National Institutes of Environmental Health Sciences [NIEHS] National Toxicology Program [NTP] U.S. Food and Drug Administration [FDA] Tox21 Assay Overview: Various chemicals, environmental and physiological stress conditions may lead to the activation of heat shock response/ unfolded protein response (HSR/UPR). There are three heat shock transcription factors (HSFs) (HSF-1, -2, and -4) mediating transcriptional regulation of the human HSR. To identify the compounds that activate HSR signaling, HSE-bla HeLa cell line (Invitrogen, Carlsbad, CA, USA) containing a beta-lactamase reporter gene under the control of the heat shock response elements was used to screen the Tox21 10K compound library.
Tox21 Assay Protocol Summary: The CellSensor HSE-bla HeLa cells (Invitrogen, Carlsbad, CA, USA) were dispensed at 1500 cells/6uL/well into 1536-well black wall/clear bottom plates using a Multidrop combi (Thermo Fisher Scientific, Waltham, MA) dispenser. After the assay plates were incubated at 37 C and 5% CO2 overnight, 23 nL of compounds dissolved in DMSO, positive controls or DMSO only was transferred to the assay plate by a Pintool station (Kalypsys, San Diego, CA). The plates were incubated at 37 C for 5 h. After 1 uL of LiveBLAzerTM B/G FRET substrate was added using a Flying Reagent Dispenser (Beckman Coulter, Indianapolis, IN, USA), the plates were incubated at room temperature for 2.5 h, and fluorescence intensity was measured by an Envision plate reader (PerkinElmer, Shelton, CT).
Background: In qHTS, concentration-response curves come from the screen itself.
Consider `Cc1ccc(Cl)cc1`, for which the Potency result is “inactive”.

As to `C[Si](C)(C)N[Si](C)(C)C`, the Potency result was “inactive”.

Consider `Cc1cccc(C)c1[N+](=O)[O-]`, for which the Potency entry is “inactive”.

Turning to `CC/C=C(\C(=O)N[C@@H]1C(=O)N2C(C(=O)OCOC(=O)C(C)(C)C)=C(COC(N)=O)CS[C@H]12)c1csc(N)n1`, the Potency entry is “inactive”.

Regarding `CC(C)c1ccc(C(C)C)cc1`, the Potency entry is “inactive”.

For the compound `Cc1nnc(NS(=O)(=O)c2ccc(N)cc2)s1`, the Potency entry was “inactive”.

Consider `O=C1C(N(CO)C(=O)NCO)N(CO)C(=O)N1CO` (stereo not given), for which the Potency result was “inactive”.

On to `O=c1n(CCCN2CCN(c3cccc(Cl)c3)CC2)nc2ccccn12`, for which the Potency result was “inactive”.

As for `Cc1ccc(C)c(S(=O)(=O)O)c1`, the Potency result is “inactive”.

Take `COc1cc(NC(=O)CC(C)=O)c(OC)cc1Cl`: the Potency result is “inactive”.

As for `CCN(CC)CCNC(=O)c1ccc(N)cc1`, the Potency entry was “inactive”.

Consider `CC(C=O)Cc1ccc(C(C)(C)C)cc1` (stereo not given), for which the Potency result was “inactive”.

Take `O=[N+]([O-])c1cc(C(F)(F)F)ccc1Cl`: the Potency entry was “inactive”.

In the case of `CC(=O)CC(=O)N(C)C`, the Potency entry is “inactive”.

`COC(=O)/C=C\C(=O)OC`: the Potency result is “inactive”.

On to `CC(=O)OCc1ccc2c(c1)OCO2`, for which the Potency result is “inactive”.

For the compound `CCCOCC(C)O` (stereo not given), the Potency entry was “inactive”.

Turning to `CN1CCCC1=O`, the Potency entry is “inactive”.

With `Brc1ccc(Oc2ccc(Br)cc2)cc1`, the Potency result was “inactive”.

With `COC(=O)OC`, the Potency entry was “inactive”.

In the case of `Cc1ccc(C(C)C)cc1`, the Potency result is “inactive”.

Consider `CC(C)(CO)CO`, for which the Potency entry is “inactive”.

For `O=Cc1ccc(CO)o1`, the Potency result is “inactive”.

With `OC[C@H]1O[C@@H](Oc2ccc(O)cc2)[C@H](O)[C@@H](O)[C@@H]1O`, the Potency result is “inactive”.

Consider `CC(COCC(C)OC(=O)c1ccccc1)OC(=O)c1ccccc1` (stereo not given), for which the Potency entry was “inactive”.

Turning to `Cc1cc(C)cc(O)c1`, the Potency entry is “inactive”.

As to `Nc1cccc(N)n1`, the Potency entry was “inactive”.

Take `CC(=O)OC[C@H]1O[C@@](COC(C)=O)(O[C@H]2O[C@H](COC(C)=O)[C@@H](OC(C)=O)[C@H](OC(C)=O)[C@H]2OC(C)=O)[C@@H](OC(C)=O)[C@@H]1OC(C)=O`: the Potency result was “inactive”.

As to `COCN(COC)c1nc(N(COC)COC)nc(N(COC)COC)n1`, the Potency entry was “inactive”.

In the case of `CCCCCCCC(=O)O`, the Potency result is “inactive”.

Regarding `C1CCCNCC1`, the Potency entry is “inactive”.

Take `CCn1cc(C(=O)O)c(=O)c2cc3c(cc21)OCO3`: the Potency entry is “inactive”.

For `CC(=O)C(C)C`, the Potency entry is “inactive”.

Take `OCC(CO)(CO)CO`: the Potency result is “inactive”.

`CCCCC(=O)O`: the Potency result was “inactive”.

With `Clc1cccc(Cl)c1NC1=NCCN1`, the Potency entry was “inactive”.

In the case of `C=C(CC(=O)O)C(=O)O`, the Potency entry was “inactive”.

In the case of `CC(C)=CCC/C(C)=C/C=O`, the Potency result was “inactive”.

Regarding `Cc1ccncc1`, the Potency entry is “inactive”.

Turning to `CC(=O)OC(C)(C)C1CC=C(C)CC1` (stereo not given), the Potency entry was “inactive”.
